PubChem BioAssay (NCI)
Compounds without any hit were thinned out: in the full panel of roughly 79,000, 15% have a hit. Unmarked numbers belong to inactive results. Activity calls are given as the source filed them. Rule as the data show it: active = growth inhibition above about 70%; inactive = the rest.

Legend:
[1] = NCI Yeast Anticancer Drug Screen. Data for the rad50 strain (AID 155);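 also: 0% = growth of vehicle-only cultures of the same strain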; conditions: S. cerevisiae rad50 strain growth inhibition; at 50.0 µM; hits give high values
Outline: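 Cells are treated with compound, grown, and their growth is then scored against vehicle-only cultures of the same repair-deficient yeast strain.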

[2] = NCI Yeast Anticancer Drug Screen. Data for the mec2-1 strain (AID 157); conditions: S. cerevisiae mec2-1 strain, at 50.0 µM, hits give high values
Outline: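 Vehicle-treated cultures served as reference for growth inhibition of compound-exposed mec2-1 yeast.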

[3] = NCI Yeast Anticancer Drug Screen. Data for the sgs1 mgt1 strain (AID 161);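 also: 0% = growth of cultures given vehicle only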; conditions: S. cerevisiae sgs1 mgt1 strain, at 50.0 µM, hits give high values
Outline: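 Mutant yeast exposed to compound; growth scored against vehicle-only wells.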

[4] = NCI Yeast Anticancer Drug Screen. Data for the cln2 rad14 strain (AID 165);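 also: 0% = growth equal to vehicle treated cultures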; conditions: S. cerevisiae cln2 rad14 strain, at 50.0 µM, hits give high values
Outline: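 Each compound was tested on cln2 rad14 yeast. Inhibition of growth was calculated against vehicle-exposed controls.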

[5] = NCI Yeast Anticancer Drug Screen. Data for the bub3 strain (AID 167); conditions: S. cerevisiae bub3 mutant strain, at 50.0 µM, hits give high values
Outline: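 Part of a panel of yeast mutants defective in DNA damage repair or cell cycle regulation. Each strain is grown with compound, and inhibition is calculated relative to solvent-treated cultures.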

[6] = NCI Yeast Anticancer Drug Screen. Data for the mlh1 rad18 strain (AID 175); conditions: S. cerevisiae mlh1 rad18 strain growth inhibition; at 50.0 µM; hits give high values
Outline: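 Vehicle-treated cultures served as the reference for growth inhibition in a yeast strain carrying DNA damage repair alterations exposed to each compound.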

Row | SMILES | growth inhibition [1] | growth inhibition [2] | growth inhibition [3] | growth inhibition [4] | growth inhibition [5] | growth inhibition [6]
1 | NC1C=NNC1=O (stereo unspecified) | -11.1% | -7.95% | -9.5% | -13.2% | -10.1% | -23.9%
2 | CC1(C)COC(c2ccc(CC(Cc3ccc(C4(C(C)(C)C)OCC(C)(C)CO4)cc3)C(=O)O)cc2)(C(C)(C)C)OC1 | -7.25% | -19.8% | 3.1% | 5.15% | 3.8% | 5.35%
3 | O=C(NCCCN1CCCCCC1)C(c1ccccc1)C1CCCCC1 (stereo unspecified) | 25.3% | -16.4% | 49.4% | 13.9% | 14.6% | 36.1%
4 | Cc1[nH]c(=O)c(C#N)c(C)c1[N+](=O)[O-] | -0.05% | 20.3% | 3.95% | -35.7% | 10.6% | 1.9%
5 | COc1ccc2[nH]cc(C(=O)C(=O)NC34CC5CC(CC(C5)C3)C4)c2c1 | 12.7% | 6% | -5.2% | -1.7% | 16.2% | -22.5%
6 | COc1ccc(/C=N/n2cnc3c(c2=O)SC(=C(C#N)C#N)N3c2ccccc2)cc1 | -5.4% | -35.5% | -15.6% | -16.1% | -19.5% | -41%
7 | O=C(CCl)N1C(=O)NC(c2ccc(Cl)cc2)(c2ccc(Cl)cc2)C1=O | 6.9% | 12% | 8.9% | -4.8% | -29% | -3.9%
8 | CCCCCCCCCCCCCCCCCCCCCCCC | 0.1% | 2.3% | 18.7% | -53% | 21.7% | -13.2%
9 | CC(=O)OC(C(=O)N1CC1)C(OC(C)=O)C(OC(C)=O)C(OC(C)=O)C(=O)N1CC1 (stereo unspecified) | 24.1% | 20.9% | 25.4% | 10.1% | 28.6% | 29.3%
10 | Cc1cc(C)c(-c2cc(C(O)C3OC4OC(C)(C)OC4C3O)on2)c(C)c1 (stereo unspecified) | 15.3% | -0.9% | -1.3% | 9.25% | 0.8% | 0.3%
11 | COc1cc(NN=C(C#N)C#N)c(OC)cc1Cl | 37.6% | 11.2% | 48% | 23.1% | 40.7% | 34.7%
12 | CN(C)Cc1[nH]c2ccccc2c1Sc1ccccc1 | 0.85% | 2.4% | 24.6% | 6.2% | -27.9% | 30.8%
13 | C=C(C)c1ccc(C(=C)C)cc1 | -45.9% | -40.9% | -38.2% | -3.9% | -23.9% | -40.5%
14 | O=C(O)CCCCC1CCSS1 (stereo unspecified) | 32.2% | 15.8% | 46% | 20.1% | 25.5% | 20.9%
15 | O=C(O)c1cnc2c(ccc3[nH]cccc32)c1=O | -7.3% | -33.8% | -9% | 15.6% | 19.6% | -2.8%
16 | CCCCOCCOCCOC(=O)c1ccc(C)cc1 | 3.9% | -11% | -13.8% | -49.9% | 46% | 11%
17 | CC(=O)Nc1ccc(S(=O)(=O)N/N=C(\C)c2csc3ccccc23)cc1 | -2.7% | -5.25% | -19.9% | -16.1% | -4.05% | 0.15%
18 | C=C(C)C1Cc2cc(C(C)=O)ccc2O1 (stereo unspecified) | 12.7% | -11.7% | 9.55% | 5.8% | -4% | -59.2%
19 | COc1ccc(-c2cc(=O)c3cccc(CC(=O)O)c3o2)cc1 | 8.2% | 11.7% | -0.3% | 31.1% | 2.05% | 18.4%
20 | CCC(CC)=NNS(=O)(=O)c1cccc2ccccc12 | 10.7% | -12.4% | -11.7% | -15.7% | -17.9% | -0.1%
21 | Clc1ccc(-c2ccncc2)cc1 | 17.1% | -9.15% | 7.2% | -69.7% | 13.1% | 5.7%

Row | SMILES | growth inhibition [1] | growth inhibition [2] | growth inhibition [3] | growth inhibition [4] | growth inhibition [5] | growth inhibition [6]
22 | O=c1[nH]c(NCc2ccncc2)nc2nc[nH]c12 | 10.2% | -3.8% | -14.8% | 3.1% | -21.1% | -52%
23 | C=C(Cl)CSc1ncnc2nc[nH]c12 | 34.5% | 22.9% | 18.2% | 8.05% | 30.6% | 36.4%
24 | O=C(CC(C(=O)c1cccs1)c1ccsc1)c1ccsc1 (stereo unspecified) | -14% | -50.2% | -4.4% | 7.55% | 25.2% | -25.6%
25 | O=C(NNC(=O)c1ccccc1Br)c1ccccc1 | -17.6% | -45% | -5.4% | 3.45% | -21.5% | -23.6%
26 | CC(C)(C)OC(=O)NC(CS(=O)(=O)O)C(=O)O (stereo unspecified) | -39.1% | -11.4% | -2.4% | 13.4% | 13% | -15.3%
27 | CC(C)CC(O)(CC(C)C)C(CCC(=O)Nc1ccccc1)C(=O)Nc1ccccc1 (stereo unspecified) | 26.1% | 11.9% | 1.9% | -52.1% | -8.5% | 7.6%
28 | CCC(Cc1ccccc1)C1=NC(C)(C)CC(C)O1 (stereo unspecified) | 1.2% | 3.95% | -5.25% | -20.6% | -1.4% | 25.4%
29 | CC(O)c1cc2c(s1)C(=O)c1scc(C(C)O)c1C2=O (stereo unspecified) | 89.8% (active) | 93.1% (active) | 92% (active) | 90.8% (active) | 91.4% (active) | 90.8% (active)
30 | NC(=O)C1CC(O)CN1C(=O)c1cccnc1 (stereo unspecified) | 11.2% | 19.8% | 15.3% | -7% | 8.9% | 5.35%
31 | O=C(OCc1ccccc1)N1CCCCC1 | 7.9% | -2.65% | 5.45% | -13.2% | 22.2% | -1%
32 | COC1=C(OC)C(=O)C2=C(OCO2)C1=O | -1.05% | 16.2% | 4.2% | -1.35% | 16.5% | -1.1%
33 | Cc1ccc(C(=O)Nc2ccc(CP(=O)(O)O)cc2CP(=O)(O)O)cc1NC(=O)c1cccc(N)c1 | -7.3% | -1.95% | 4.4% | 0.4% | 0.8% | -1.25%
34 | COc1ccc(-c2c3c(n(C4OC(COC(C)=O)C(OC(C)=O)C(OC(C)=O)C4OC(C)=O)c(=S)c2C#N)CC(C)(C)CC3=O)cc1 (stereo unspecified) | -2.05% | -0.8% | 10.8% | -9.35% | -0.05% | 8.9%
35 | N#C/C(=C/N1C(=O)CC(=O)NC1=S)c1cccc(Cl)c1 | -30.7% | -14.3% | -31.2% | 18.2% | -28.8% | -48.5%
36 | O=c1c(SCc2ccc(Cl)cc2Cl)c(SCc2ccc(Cl)cc2Cl)cnn1-c1ccccc1 | 16.8% | -1.4% | 7.3% | 23.9% | 1.05% | 4.05%
37 | ClCCCCOC1CCCCO1 (stereo unspecified) | -4.6% | 5.35% | 4.9% | 2.7% | -12.7% | -29.8%
38 | COc1cc2c(SCCN(C)C)nc3ccccc3c2c2ccccc12 | 89.9% (active) | 92.3% (active) | 90.8% (active) | 87.8% (active) | 91.5% (active) | 89.1% (active)
39 | [Cl][Pt+2][Cl].[NH-]CC(O)c1ccc2oc3ccccc3c2c1.[NH-]CC(O)c1ccc2oc3ccccc3c2c1 (stereo unspecified) | -23.3% | -11.2% | -30.6% | -21.1% | 7.35% | 17.6%
40 | C/C(CCn1[nH]c(=O)ccc1=O)=N\O | -6.55% | -19.2% | -5.8% | -12.1% | -24.6% | -11.3%
41 | COc1cc(OC)c(/C=C2\N=C(C)N(Nc3nnc(NN4C(=O)/C(=C/c5c(OC)cc(OC)cc5OC)N=C4C)c4ccccc34)C2=O)c(OC)c1 | -0.15% | -2.25% | -12.8% | -2.5% | -2.7% | 8.15%
